Screens from PubChem BioAssay.
CYP2C9 inhib: blockers of cytochrome P450 2C9 activity – biochemical, luminescence, ADME assay, primary screen. P11712. CYP2C9 Supersomes, luciferin-H conversion. AID 777, 2007. inhibition, % at 5 µM. 20% of 96,000 active;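 active = blocking of liver enzyme CYP2C9 beyond about 50% at 5 µM, limit read from the data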
CYP2C19 inh: blockers of cytochrome P450 2C19 activity – biochemical, luminescence, ADME assay, primary screen; inhibition, % at 5 µM; 21% of 96,000 active; P33261; CYP2C19 Supersomes, luciferin-H EGE luminescence, 30 min; AID 778, 2007;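 active = CYP2C19 inhibition above a set limit at 5 µM in the primary screen, cut at about 50% in these data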;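 also: plate controls were negative control wells for no effect and 2.5 mM tranylcypromine positive control for full effect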
CYP2C9 act: human CYP2C9 activators, primary screen, biochemical, luminescence. Cytochrome P450 2C9 (Homo sapiens), P11712. recombinant CYP2C9, luciferin-H conversion; active compounds read high; factor 1 = untreated enzyme, 0 = blocked. activation factor at 5 µM. 1.4% of 96,000 active. AID 1024, 2008;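 active = activation factor of 2 or more for CYP2C9 at a 5 µM dose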;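 also: 0 = sulfaphenazole-blocked wells and 1 = vehicle-only wells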
CYP2C19 act: human CYP2C19 activators, primary screen, biochemical, luminescence; recombinant CYP2C19, luciferin-H EGE luminescence; active compounds read high; 0 = fully inhibited enzyme, 1 = untreated enzyme; 96,000 tested, under 10 active; Cytochrome P450 2C19 (Homo sapiens), P33261; activation factor at 5 µM;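 active = activation factor of at least 2 at 5 µM in the primary screen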;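 also: 0 = wells with 2.5 mM tranylcypromine and 1 = vehicle-only wells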
PLAP activator: PLAP enzyme activators, biochemical, luminescence, HTS; activation fold at 20 µM; Alkaline phosphatase, placental type (Homo sapiens), P05187; purified PLAP enzyme, luminescent substrate read-out; active compounds read high; 1.2% of 96,000 active; in the data active = activation fold above about 2
Target sequence (P05187 whole entry, looked up): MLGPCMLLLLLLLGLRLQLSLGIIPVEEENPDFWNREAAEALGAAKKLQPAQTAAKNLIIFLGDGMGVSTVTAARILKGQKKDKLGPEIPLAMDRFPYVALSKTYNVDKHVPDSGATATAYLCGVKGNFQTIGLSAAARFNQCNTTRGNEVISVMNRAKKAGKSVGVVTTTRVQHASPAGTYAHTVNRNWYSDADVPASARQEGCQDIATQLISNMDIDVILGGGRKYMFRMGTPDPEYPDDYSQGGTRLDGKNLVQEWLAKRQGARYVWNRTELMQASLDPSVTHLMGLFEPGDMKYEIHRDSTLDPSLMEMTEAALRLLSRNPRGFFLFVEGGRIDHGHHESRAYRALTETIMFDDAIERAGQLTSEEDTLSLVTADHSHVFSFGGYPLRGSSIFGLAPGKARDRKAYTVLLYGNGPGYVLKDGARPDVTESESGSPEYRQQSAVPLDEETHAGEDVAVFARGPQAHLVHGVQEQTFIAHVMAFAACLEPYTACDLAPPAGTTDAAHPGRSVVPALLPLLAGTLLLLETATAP
An asterisk follows results filed as active. An excerpt weighted towards active compounds, which were near 31% of everything screened.

SMILES	CYP2C9 inhib	CYP2C19 inh	CYP2C9 act	CYP2C19 act	PLAP activator
Cc1cc(NC(=O)CN2CCN(c3ncccn3)CC2)no1	1	-10	1	1.1	1
CSc1ccccc1NC(=O)c1cccs1	4	8	1	0.9	0.9
CCCOc1ccc(-c2nc(C#N)c(NCC3CCCO3)o2)cc1 (stereo not drawn)	23	4	0.8	1	0.9
CC1=C(C(N)=O)C(c2ccc(Cl)cc2Cl)n2ncnc2N1 (stereo not drawn)	-5	51*	1.1	0.5	1
Cc1cc(C(=O)Cn2nnc3ccccc3c2=O)c(C)n1Cc1cccs1	71*	97*	0.3	0	1.3
Cc1nn(-c2ccccc2)c(Cl)c1C1C(C#N)=C(N)OC2=C1C(=O)CC(C)(C)C2 (stereo not drawn)	69*	39	0.3	0.6	0.8
CCC(=O)n1nc(-c2ccc(OC)cc2)nc1N	-3	13	1	0.9	0.9
CC(C)CC(=O)NCCNC(=O)c1cc(OCC(F)(F)F)ccc1OCC(F)(F)F	87*	4	0.1	1	1
Cn1c(=O)c2c(nc(N3CCN(Cc4ccccc4)CC3)n2CCSc2ncccn2)n(C)c1=O	12	16	0.9	0.8	1.3
COC(=O)c1ccccc1CON1C(=O)C(C)(C)N(OCc2ccccc2C(=O)OC)C(=O)C1(C)C	26	27	0.7	0.7	1.1
Cc1ccc2[nH]c(=O)c(CN(Cc3ccccc3)Cc3nnnn3C3CCCC3)cc2c1	66*	93*	0.3	0.1	1.6
COC(=O)c1ccc(COC(=O)C23CC4CC(CC(O)(C4)C2)C3)o1	24	27	0.8	0.7	1.5
O=C(CCCCn1c(=O)c2ccccc2n(CC(=O)NC2CCCC2)c1=O)NCc1ccco1	62*	18	0.4	0.8	1
CCOC(=O)C(CC)/C(C)=N/NC(=O)c1ccc([N+](=O)[O-])cc1 (stereo not drawn)	-1	26	1	0.7	1
COc1ccc(CC(=O)NC(c2ccccc2)c2ccccc2)cc1S(=O)(=O)N1CCOCC1	27	-12	0.7	1.1	1.1
CC(=O)Nc1ccccc1-c1nnc(SCc2ccccc2Cl)[nH]c1=O	99*	6	0	0.9	1.4
COc1ccc(-c2nc(-c3ccccc3OC)no2)cc1OC	-52	61*	1.5	0.4	1.5
COCCNC(=O)C(c1ccc(C)o1)N(C(=O)c1snc(C(N)=O)c1N)c1cc(C)cc(C)c1 (stereo not drawn)	56*	66*	0.4	0.3	1.5
CC(C)CC(NS(=O)(=O)c1ccccc1)C(=O)O (stereo not drawn)	18	14	0.8	0.9	1
CCCOc1ccc(/C=N/NC(=O)C2CCCN2S(=O)(=O)c2ccc(Cl)cc2)cc1 (stereo not drawn)	41	26	0.6	0.7	0.9
O=C(O)c1ccc(CNCc2cccc(Cl)c2Cl)cc1	-8	9	1.1	0.9	1.4
COc1ccc(NC(=O)CSc2nnc(-c3ccccc3)n2Cc2ccco2)cc1OC	28	16	0.7	0.8	1.2
COC(=O)c1ccc(C)c(NC(=O)CN(c2cc(OC)ccc2OC)S(C)(=O)=O)c1	29	56*	0.7	0.4	1.3
CSC1=NCCN1C(=O)c1ccc(S(=O)(=O)N(C)C)cc1	6	15	0.9	0.8	0.9
O=c1c2cnn(-c3ccc(F)cc3)c2ncn1Cc1ccccn1	33	56*	0.7	0.4	0.9
SMILES	CYP2C9 inhib	CYP2C19 inh	CYP2C9 act	CYP2C19 act	PLAP activator
Cc1occc1C(=O)OCC(=O)Nc1ccc(F)cc1	32	86*	0.7	0.1	0.9
O=C1C2C3C=CC(C2C(=O)N1C1CCCCC1)C1C(=O)N(C2CCCCC2)C(=O)C31 (stereo not drawn)	23	26	0.8	0.7	1.5
Cc1ccc(SCCNC(=O)c2ccccc2C)cc1	89*	90*	0.1	0.1	0.9
O=C(Nc1cccc(C(F)(F)F)c1)C1CCCCC1	69*	87*	0.3	0.1	0.7
COc1ccc(C(=O)C[n+]2ccc3c(c2)nc(-c2ccc(OC)cc2OC)n3C)cc1	-10	-18	1.1	1.2	1
COc1ccc(-c2cc(C3CC3)nc3sc(C#N)c(N)c23)cc1	59*	57*	0.4	0.4	1.5
CCN(CCCNC(=O)CCn1c(=O)[nH]c2ccccc2c1=O)c1cccc(C)c1	24	67*	0.8	0.3	0.9
C=CCn1c(=O)/c(=C/c2cc(OC)c(OC)c(OC)c2)s/c1=C(/C#N)c1nc2ccccc2n1C	3	10	1	0.9	1.4
CCc1c(C#N)c(SCCC(=O)Nc2ccc(C)cc2)nc2c1C(=O)CC(C)(C)C2	95*	96*	0	0	1.4
O=C(CSc1nnc(-c2cccnc2)n1Cc1ccco1)c1ccc(Br)cc1	80*	88*	0.2	0.1	1.6
N/C(=N\OS(=O)(=O)c1ccc(Br)cc1)c1ccncc1	58*	38	0.4	0.6	0.8
O=C(c1noc2c1CCCCC2)N1CCOCC1	58*	17	0.4	0.8	1
COC(=O)c1nc2n(n1)C(c1ccccc1OC)C1=C(CCCC1=O)N2 (stereo not drawn)	4	8	1	0.9	1.1
Cc1cc(OCC(=O)N2CCOCC2)ccc1NC(=O)C1CCCCC1	-10	-4	1.1	1	0.8
O=C(NCC(=O)N(CC1CCCO1)C(C(=O)NC1CCCC1)c1cccnc1)c1ccco1 (stereo not drawn)	-6	-8	1.1	1.1	0.9
CC12CC3CC(C)(C1)CC(C(=O)NC1=NCCS1)(C3)C2	-9	58*	1.1	0.4	1
CC1CCCC(N2CCN(C(=O)c3cccc(F)c3)CC2)C1 (stereo not drawn)	42	89*	0.6	0.1	1.8
CCCCNC(=O)CSc1nc2ccsc2c(=O)n1C1CCN(C(=O)OCC)CC1	56*	36	0.4	0.6	1.3
O=C(CC(=O)NN=C1CCCC1)NCCc1ccccc1	10	18	0.9	0.8	1
Cc1cccc(Cn2c(C(C)O)nc3ccccc32)c1 (stereo not drawn)	-1	31	1	0.7	0.9
O=C(NCC1CCCO1)c1cccc(N2C(=O)C3C4C=CC(C4)C3C2=O)c1 (stereo not drawn)	13	-1	0.9	1	1.2
CC1=C(C)/C(=N\OS(=O)(=O)c2ccccc2)C=CC1=O	-6	14	1.1	0.9	0.8
c1ccc(CSc2n[nH]c(-c3ccco3)n2)cc1	17	61*	0.8	0.4	0.9
COCCOC(=O)C1=C(N)Oc2c(oc(CO)cc2=O)C1c1c(F)cccc1Cl (stereo not drawn)	-17	16	1.2	0.8	0.9
COc1cccc(CNC(=O)Cn2nc(-c3ccc(Cl)cc3)ccc2=O)c1	77*	55*	0.2	0.5	1.4
